From PubChem BioAssay
AmpC inh no detg: qHTS Inhibitors of AmpC Beta-Lactamase (assay without detergent) | AmpC nitrocefin hydrolysis, absorbance 480 nm, 0.0001% Triton | Potency, µM (highest dose often 57.1 µM), inactives show at the highest dose activity change, negative = inhibition, actives largely listed as inhibitors | hit rate 0.52% among 330,000 | AID 485341, 2010;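 also: plate controls were no compound for no effect and no enzyme for full effect; nearly all actives have a fitted effect of over 20% in size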
Target sequence (P00811 whole entry, looked up): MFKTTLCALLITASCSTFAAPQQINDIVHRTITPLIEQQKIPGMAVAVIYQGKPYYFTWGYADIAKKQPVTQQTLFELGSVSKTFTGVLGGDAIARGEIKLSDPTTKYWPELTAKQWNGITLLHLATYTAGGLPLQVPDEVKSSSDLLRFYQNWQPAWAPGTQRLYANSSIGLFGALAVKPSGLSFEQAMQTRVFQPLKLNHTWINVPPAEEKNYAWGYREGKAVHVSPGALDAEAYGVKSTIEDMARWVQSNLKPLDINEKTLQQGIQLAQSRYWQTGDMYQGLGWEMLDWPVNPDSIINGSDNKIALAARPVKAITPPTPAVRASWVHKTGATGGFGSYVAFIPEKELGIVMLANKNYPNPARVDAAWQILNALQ
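20 mM phosphate pH 7.0 + 0.01% (detergent screen) or 0.0001% Triton X-100; 5.3 nM AmpC reagent; cpd preinc 15 min RT; nitrocefin (800 uM stock) to start; A480 q20 s × 4 min; Activity was normalised to no-enzyme and no-compound control wells.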
AmpC detergent: qHTS Inhibitors of AmpC Beta-Lactamase (assay with detergent). P00811. AmpC hydrolysis of nitrocefin, absorbance 480 nm, 0.01% Triton. Potency, µM (titrated, usually from 114 µM), inactives show at the highest dose activity change, negative = inhibition, actives largely listed as inhibitors. hit rate 0.041% among 370,000. AID 485294, 2010;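 also: 0% = no-compound wells and -100% = no-enzyme wells; nearly all actives have a fitted effect of over 25% in size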
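AmpC (5.3 nM in the dispensed reagent) in 20 mM phosphate pH 7.0 with 0.01% (detergent screen) or 0.0001% Triton X-100 was preincubated with compounds for 15 min at room temperature. Nitrocefin was then added from an 800 uM solution, and hydrolysis was followed at 480 nm.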
Sm TGR inh: qHTS Assay for the Inhibitors of Schistosoma Mansoni Peroxiredoxins; hit rate 3% among 360,000; AID 485364, 2010; purified TGR, DTNB reduction, TNB absorbance 405 nm; Potency, µM (top dose mostly 114 µM), for the others: top-dose activity change, negative = inhibition, hits mostly inhibitors; Schistosoma mansoni thioredoxin glutathione reductase (TGR), Q962Y6; also: nearly all actives have a fitted effect of over 60% in size
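Kinetic colorimetric format: TGR-catalysed, NADPH-driven DTNB reduction monitored via TNB absorbance. Enzyme dispensed at 20 nM; compound exposure 15 min at room temperature before reaction start.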
Active calls of the source: *; [ ] = another dose, or the depositor's remark. Shown are actives, neighbours in structure and some others; about 3.3% of the full set was active somewhere. Calls follow the shape of the dose curve; as a rule, active = well fitted curve in the direction sought with a large enough effect; inconclusive = small, poorly fitted or top-dose-only effect, or another doubt; inactive = no such curve, though single readings can be large; an effect the other way counts as inactive or inconclusive. Unless noted, % is scaled to controls: 0 for no effect and ±100 for the full control effect; potency is read from the fitted curve at half-maximal effect.

`CCOc1ccccc1NS(=O)(=O)c1ccc2c(c1)CC(C)N2C(=O)C1CC1` (stereo not drawn) gave AmpC detergent 3% and Sm TGR inh 3%.
For CCN(CC)C(=O)C1=C(C)Nc2nc3ccccc3n2C1c1ccc(Cl)cc1 (stereo not drawn) the results were AmpC detergent 18% and Sm TGR inh 9%.
`COC(=O)c1cc(C(=O)OC)cc(N2C(=O)CC(NNC(=O)c3ccccc3Cl)C2=O)c1` (stereo not drawn) gave AmpC inh no detg -3%, AmpC detergent 5% and Sm TGR inh -1%.
`Cc1c(NC(=S)NC(=O)Cc2ccccc2)cccc1C(=O)O` gave AmpC inh no detg -8%, AmpC detergent 7% and Sm TGR inh 0%.
`COc1ccc(N2C(=O)CC(N3CCC(O)(c4cccc(C(F)(F)F)c4)CC3)C2=O)cc1` (stereo not drawn) gave AmpC inh no detg 43%, AmpC detergent -9% and Sm TGR inh 40µM*.
For O=C(/C=C/c1ccccc1)Nc1ccc2c(c1)OCCO2 the results were AmpC inh no detg -28%, AmpC detergent 0% and Sm TGR inh 4%[57.1 µM].
For CC(=O)c1ccc(NC(=O)CSc2nnc(-c3ccco3)c(-c3ccco3)n2)cc1 the results were AmpC inh no detg -36%, AmpC detergent -6% and Sm TGR inh 2.8µM*.
O=C(NCCc1csc(-c2ccc(C(F)(F)F)cc2)n1)c1ccc(F)c(F)c1 was read as AmpC detergent 13% and Sm TGR inh 6%.
`COC(=O)c1ccc(C2Nc3c(C)cccc3-c3cc(C)nn32)cc1` (stereo not drawn) gave AmpC detergent 13% and Sm TGR inh -5%.
`CC1(C)CC(=O)C2=C(C1)OC(N)=C(C#N)C2c1ccoc1` (stereo not drawn) gave AmpC inh no detg 1%, AmpC detergent 2% and Sm TGR inh -15%.
Screening Cc1c(C)n(Cc2ccccc2)c2ccc(C(=O)NC(C)c3ccccc3)cc12 (stereo not drawn) returned AmpC detergent 3% and Sm TGR inh 4%.
Screening O=C1C2C3C=CC(CC3)C2C(=O)N1c1ccc(F)cc1 (stereo not drawn) returned AmpC inh no detg -18%, AmpC detergent inconclusive and Sm TGR inh 1%.
`CCCn1c(SCC(=O)NC(=O)NCc2ccco2)n[nH]c1=O` gave AmpC inh no detg -25%, AmpC detergent inconclusive and Sm TGR inh 40µM*.
CCN(C(=O)C1CCCN(S(=O)(=O)c2c(C)noc2/C=C/N(C)C)C1)c1cccc(C)c1 (stereo not drawn) was read as AmpC detergent -8% and Sm TGR inh -4%.
For Nc1c(Cl)ncnc1N/N=C/c1ccncc1 the results were AmpC inh no detg -8%, AmpC detergent -6% and Sm TGR inh 45µM*.
For CCc1c(C)c(C#N)c2nc3ccccc3n2c1NCCOC the results were AmpC inh no detg 24%, AmpC detergent 3% and Sm TGR inh 40µM*.
`Cc1cccc(Cn2c(-c3cccc(Br)c3)nc3ccccc32)c1` gave AmpC detergent 1% and Sm TGR inh 1%.
For O=C(c1ccccc1)C(CN1CCCC1)c1ccccc1 (stereo not drawn) the results were AmpC inh no detg -8%, AmpC detergent 2% and Sm TGR inh 45µM*.
For Cc1ccc(C(=O)N[C@@H](C)CN2C3=NC[C@H](C(C)C)N3C[C@H]2Cc2ccc(O)cc2)cc1Br the results were AmpC inh no detg -4%, AmpC detergent 3% and Sm TGR inh 8.9µM*.
Screening Clc1ccc(-c2noc3ncnc(NCCc4ccccc4)c23)cc1 returned AmpC detergent -7% and Sm TGR inh -5%.
`Cc1ccc(S(=O)(=O)n2nc(OC(=O)c3ccccc3F)cc2N)cc1` gave AmpC inh no detg -46%, AmpC detergent inconclusive and Sm TGR inh 16µM*.
For COc1cccc(C(=O)N2CCCCC2CCN2CCCCC2)c1 (stereo not drawn) the results were AmpC detergent 18% and Sm TGR inh -1%.
For Cc1cccn2c(=O)c(C(=O)NC(C)c3ccccc3)c(O)nc12 (stereo not drawn) the results were AmpC detergent 26% and Sm TGR inh 1%.
For Cc1ccc2nc(-c3cccc(NC(=O)c4cccc5c(Cl)cccc45)c3)oc2c1 the results were AmpC detergent -3% and Sm TGR inh 8%.
CC1(C)Cc2c(c(-c3ccccc3)[nH]c(=O)c2C#N)CS1 was read as AmpC inh no detg -34%, AmpC detergent inconclusive and Sm TGR inh -13%.
For CC(C)CNC(=O)c1c(N)n(Cc2ccco2)c2nc3ccccc3nc12 the results were AmpC inh no detg 95%, AmpC detergent -2% and Sm TGR inh 32µM*.
For Nc1c(C(=O)NCc2cccs2)nnn1CC(=O)Nc1cccc(F)c1 the results were AmpC detergent -1% and Sm TGR inh 0%.
For Cc1csc(SCC(=O)Nc2ccccc2C)n1 the results were AmpC inh no detg -9%, AmpC detergent -13% and Sm TGR inh 4%.
Screening Nc1c(C(=O)Nc2ccc(Cl)cc2F)sc2nc(-c3cccs3)ccc12 returned AmpC detergent 3% and Sm TGR inh 1%.
`CCC(=O)OCCNc1cc(Sc2nc3ccccc3s2)c2nonc2c1[N+](=O)[O-]` gave AmpC inh no detg -34%, AmpC detergent inconclusive and Sm TGR inh 0.25µM*.
Screening Cc1cccc(NC(=O)c2cnn(-c3ccccc3)c2-n2cccc2)c1C returned AmpC detergent 26% and Sm TGR inh -2%.
Screening COc1ccc(C(C)=O)cc1CSc1nnc(C)s1 returned AmpC inh no detg -9%, AmpC detergent -6% and Sm TGR inh 45µM*.
COc1cccc(N2C(=O)C(CC(=O)Nc3ccc(Cl)cc3)N(Cc3ccc4c(c3)OCO4)C2=O)c1 (stereo not drawn) was read as AmpC detergent 13% and Sm TGR inh -2%.
For O=C(Cn1c(=O)oc2cc(S(=O)(=O)N3CCCCCC3)ccc21)Nc1cccc(C(F)(F)F)c1 the results were AmpC detergent 7% and Sm TGR inh 6%.
`CC1CN(c2sc(S(C)(=O)=O)nc2S(=O)(=O)c2ccc(Cl)cc2)CC(C)O1` (stereo not drawn) gave AmpC inh no detg 10%, AmpC detergent -7% and Sm TGR inh 14µM*.
CCc1ccc2[nH]c(=O)c(C(c3nnnn3CCOC)N3CCN(c4ccccc4)CC3)cc2c1 (stereo not drawn) was read as AmpC inh no detg 111%, AmpC detergent -12% and Sm TGR inh 45µM*.
COc1cc(-c2nnc(SCCOc3cc(C)cc(C)c3)o2)cc(OC)c1OC was read as AmpC detergent 21% and Sm TGR inh 35µM*.
`COc1ccccc1NC(=O)c1c(NCc2ccc(OC)c(OC)c2OC)sc2c1CCC2` gave AmpC detergent -9% and Sm TGR inh 2%.
For COc1cc(/C=N/Nc2ccc(F)cc2F)cc(OC)c1O the results were AmpC inh no detg -21%, AmpC detergent -5% and Sm TGR inh 25µM*.
COc1ccc([C@]23Cc4cc(C#N)ccc4C(O2)c2c(cc(-c4ccccc4)oc2=O)O3)cc1 was read as AmpC inh no detg inconclusive, AmpC detergent -12%[22.9 µM] and Sm TGR inh -23%[22.9 µM].
